Source: PubChem BioAssay AID1159580 (chemical genetic matrix, 2015)
About 2,000 (36%) of roughly 5,500 compounds were called active. Not shown: some 18% with an inconclusive outcome. No stated cut-off is given here; in the data, active means normalized growth mostly below about 0.91 (no sharp cut-off); inconclusive means no clear call, values can overlap the other calls; inactive means mostly above about 0.92. Some of the results follow.

Experiment: chemical genetic growth profiling, strain panel (AID 1159580);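 further: tested at 20 µM; growth read once vehicle control cultures reached saturation at 30 °C; 1 = growth at the plate median or of vehicle wells; lower values mean less growth of the strain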
Conditions: growth OD

Measured: normalized growth

CC(=O)O[C@@H]1CC2C(C)(C)C(=O)C=C[C@]2(C)C2CC[C@@]3(C)[C@H](c4ccoc4)OC(=O)[C@H]4O[C@]43[C@@]21C (stereo partly drawn)
inactive: S. cerevisiae deletion strains, locus YJR066W, strain TOR1, active compounds read low 0.932 | S. cerevisiae deletion strains, locus YKL009W, strain mrt4, active compounds read low 1.07 | S. cerevisiae deletion strains, locus YKL068W, active compounds read low 1 | S. cerevisiae deletion strains, locus YKL085W, strain MDH1 (second series), active compounds read low 1.03 | S. cerevisiae deletion strains, locus YKL085W, strain MDH1, active compounds read low 1.03 | S. cerevisiae deletion strains, locus YKL160W, strain elf1, active compounds read low 1.02 | S. cerevisiae deletion strains, locus YKR001C, strain vps1, active compounds read low 0.975 | S. cerevisiae deletion strains, locus YKR026C, strain gcn3, active compounds read low 0.985 | S. cerevisiae deletion strains, locus YKR091W, strain srl3, active compounds read low 1 | S. cerevisiae deletion strains, locus YLL001W, strain dnm1, active compounds read low 0.972 | S. cerevisiae deletion strains, locus YLL026W, active compounds read low 1.01 | S. cerevisiae deletion strains, locus YLL041C, strain sdh2, active compounds read low 0.992 | S. cerevisiae deletion strains, locus YLR027C, strain aat2, active compounds read low 1.02 | S. cerevisiae deletion strains, locus YLR039C, strain RIC1, active compounds read low 0.877 | S. cerevisiae deletion strains, locus YLR058C, strain SHM2, active compounds read low 1 | S. cerevisiae deletion strains, locus YLR102C, strain apc9, active compounds read low 0.993 | S. cerevisiae deletion strains, locus YLR113W, strain HOG1, active compounds read low 0.987 | S. cerevisiae deletion strains, locus YLR221C, strain rsa3, active compounds read low 0.989 | S. cerevisiae deletion strains, locus YLR258W, strain gsy2, active compounds read low 1.01 | S. cerevisiae deletion strains, locus YLR262C, strain YPT6 (second series), active compounds read low 0.927 | S. cerevisiae deletion strains, locus YLR262C, strain YPT6, active compounds read low 0.962 | S. cerevisiae deletion strains, locus YLR268W, strain sec22, active compounds read low 1 | S. cerevisiae deletion strains, locus YLR320W, strain mms22, active compounds read low 0.954 | S. cerevisiae deletion strains, locus YLR330W, strain CHS5, active compounds read low 1.01 | S. cerevisiae deletion strains, locus YLR342W, strain FKS1 (second series), active compounds read low 0.966 | S. cerevisiae deletion strains, locus YLR342W, strain FKS1, active compounds read low 1.01 | S. cerevisiae deletion strains, locus YLR357W, strain rsc2, active compounds read low 1.12 | S. cerevisiae deletion strains, locus YLR370C, strain arc18, active compounds read low 1 | S. cerevisiae deletion strains, locus YLR371W, strain rom2, active compounds read low 0.989 | S. cerevisiae deletion strains, locus YLR384C, strain iki3, active compounds read low 1.02 | S. cerevisiae deletion strains, locus YLR418C, strain cdc73, active compounds read low 1.04 | S. cerevisiae deletion strains, locus YML016C, strain PPZ1, active compounds read low 0.999 | S. cerevisiae deletion strains, locus YML032C, strain rad52, active compounds read low 0.993 | S. cerevisiae deletion strains, locus YML120C, strain ndi1, active compounds read low 0.965 | S. cerevisiae deletion strains, locus YML124C, strain tub3, active compounds read low 0.979 | S. cerevisiae deletion strains, locus YMR058W, strain fet3, active compounds read low 0.983 | S. cerevisiae deletion strains, locus YMR078C, strain ctf18, active compounds read low 0.983 | S. cerevisiae deletion strains, locus YMR125W, strain sto1, active compounds read low 1.07 | S. cerevisiae deletion strains, locus YMR129W, active compounds read low 1 | S. cerevisiae deletion strains, locus YMR205C, strain PFK2, active compounds read low 0.981 | S. cerevisiae deletion strains, locus YMR223W, strain ubp8, active compounds read low 1 | S. cerevisiae deletion strains, locus YMR231W, strain pep5, active compounds read low 1.01 | S. cerevisiae deletion strains, locus YMR263W, strain SAP30, active compounds read low 0.993 | S. cerevisiae deletion strains, locus YMR307W, strain GAS1, active compounds read low 0.918 | S. cerevisiae deletion strains, locus YNL067W, strain RPL9B, active compounds read low 1.01 | S. cerevisiae deletion strains, locus YNL071W, strain lat1, active compounds read low 1 | S. cerevisiae deletion strains, locus YNL183C, strain NPR1, active compounds read low 0.943 | S. cerevisiae deletion strains, locus YNL209W, strain ssb2, active compounds read low 1.01 | S. cerevisiae deletion strains, locus YNL233W, strain BNI4, active compounds read low 1.02 | S. cerevisiae deletion strains, locus YNL248C, strain rpa49, active compounds read low 1.06 | S. cerevisiae deletion strains, locus YNL250W, strain rad50, active compounds read low 1.01 | S. cerevisiae deletion strains, locus YNL271C, strain bni1, active compounds read low 1 | S. cerevisiae deletion strains, locus YNL298W, strain CLA4, active compounds read low 1 | S. cerevisiae deletion strains, locus YNL307C, strain MCK1, active compounds read low 0.989 | S. cerevisiae deletion strains, locus YNL322C, strain KRE1 (second series), active compounds read low 1.01 | S. cerevisiae deletion strains, locus YNL322C, strain KRE1, active compounds read low 1 | S. cerevisiae deletion strains, locus YNR049C, strain mso1, active compounds read low 1.01 | S. cerevisiae deletion strains, locus YNR052C, strain pop2, active compounds read low 0.981 | S. cerevisiae deletion strains, locus YOL006C, strain TOP1, active compounds read low 1.01 | S. cerevisiae deletion strains, locus YOL012C, strain htz1 0.906 | S. cerevisiae deletion strains, locus YOL147C, strain pex11, active compounds read low 0.988 | S. cerevisiae deletion strains, locus YOR001W, strain rrp6, active compounds read low 0.976 | S. cerevisiae deletion strains, locus YOR061W, strain CKA2, active compounds read low 0.997 | S. cerevisiae deletion strains, locus YOR069W, strain VPS5, active compounds read low 1 | S. cerevisiae deletion strains, locus YOR070C, strain gyp1, active compounds read low 1.01 | S. cerevisiae deletion strains, locus YOR080W, strain dia2, active compounds read low 0.996 | S. cerevisiae deletion strains, locus YOR083W, strain WHI5, active compounds read low 0.98 | S. cerevisiae deletion strains, locus YOR106W, strain vam3, active compounds read low 1.03 | S. cerevisiae deletion strains, locus YOR136W, strain idh2, active compounds read low 1.01 | S. cerevisiae deletion strains, locus YOR144C, strain elg1, active compounds read low 0.979 | S. cerevisiae deletion strains, locus YOR184W, strain ser1, active compounds read low 1.02 | S. cerevisiae deletion strains, locus YOR231W, strain MKK1, active compounds read low 0.998 | S. cerevisiae deletion strains, locus YOR265W, strain rbl2, active compounds read low 1.01 | S. cerevisiae deletion strains, locus YOR270C, strain vph1, active compounds read low 0.896 | S. cerevisiae deletion strains, locus YOR290C, strain snf2, active compounds read low 1.02 | S. cerevisiae deletion strains, locus YOR316C, strain cot1, active compounds read low 0.987 | S. cerevisiae deletion strains, locus YPL051W, strain arl3, active compounds read low 1.02 | S. cerevisiae deletion strains, locus YPL078C, strain atp4, active compounds read low 1.01 | S. cerevisiae deletion strains, locus YPL106C, strain sse1, active compounds read low 1.05 | S. cerevisiae deletion strains, locus YPL240C, strain hsp82, active compounds read low 0.997 | S. cerevisiae deletion strains, locus YPL241C, strain CIN2, active compounds read low 0.992 | S. cerevisiae deletion strains, locus YPL256C, strain CLN2, active compounds read low 0.997 | S. cerevisiae deletion strains, locus YPR119W, strain clb2, active compounds read low 0.981 | S. cerevisiae deletion strains, locus YPR141C, strain kar3, active compounds read low 1.01 | S. cerevisiae deletion strains, locus YPR163C, strain tif3, active compounds read low 0.984 | S. cerevisiae deletion strains, locus YPR167C, strain met16, active compounds read low 1 | S. cerevisiae deletion strains, strain wtn01, active compounds read low 1.01 | S. cerevisiae strains, strain wild type, active compounds read low 1
